# Source: PubChem
# Shown are actives, neighbours in structure and some others; about 3.9% of the full set was active somewhere.
# CCHFV vOTU inh: CCHFV vOTU protease inhibitors, primary screen, biochemical, Pep-AMC substrate, fluorescence; inhibition, % at 11.5 µM; 370,000 tested, 0.55% active; AID 651958, 2012; in the data active = inhibition above about 30%; note: 0% = vehicle wells with enzyme and 100% = no enzyme wells
# Anthrax LF prot: Bacillus anthracis LF protease inhibitors, primary screen, biochemical, multiplex microsphere, MLPCN library | inhibition, % at 10 µM | 360,000 tested, 0.12% active | Lethal factor (Bacillus anthracis), P15917 | AID 588501, 2011 | multiplex microsphere protease cleavage assay; note: plate controls were buffer without enzyme for full effect and enzyme alone for no effect
# BoNT A protease: BoNT/A light chain protease inhibitors, primary screen, biochemical, flow cytometry, MLPCN library. multiplex microsphere protease substrate cleavage. inhibition, % at 10 µM. 360,000 tested, 0.17% active. AID 588499, 2011; note: plate controls were buffer without enzyme for full effect and enzyme alone for no effect
# BoNT F protease: BoNT/F light chain protease inhibitors, primary screen, biochemical, flow cytometry, MLPCN library | Multiplex microsphere protease cleavage assay | inhibition, % at 10 µM | 360,000 tested, 0.22% active; in the data active = inhibition above about 35%, passing the limit was not always enough; inconclusive = no clear call, values can overlap the other calls; note: plate controls were buffer without enzyme for full effect and enzyme alone for no effect
# 3CLpro inhibitor: SARS-CoV 3CLpro protease inhibitors, primary screen, biochemical, quenched FRET | inhibition, % at 6 µM | recombinant SARS-CoV 3CLpro, quenched FRET peptide cleavage | 290,000 tested, 0.14% active | AID 1706, 2009; in the data active = inhibition above about 12%
# Autofluor counter: counter-screen for toxin protease inhibitors: compound fluorescence; compound autofluorescence counterscreen, microsphere flow cytometry; active compounds read high; fluorescence intensity (test concentration not listed); 360,000 tested, 3.1% active; in the data active = fluorescence intensity above about 16000; inconclusive = no clear call, values can overlap the other calls
# Numbers without * were called inactive; ? = inconclusive; / = no result given. Cut-off read from the data, not from the text of the source, unless noted: active = inhibition above about 30%; inconclusive = no clear call, values can overlap the other calls; inactive = below that.
SMILES,CCHFV vOTU inh,Anthrax LF prot,BoNT A protease,BoNT F protease,3CLpro inhibitor,Autofluor counter
COCCC1CCCCN1C(=O)c1cc(COc2ccc(-n3cncn3)cc2)on1 (stereo not given),-6,-44,-170,-303,1,35235*
CCn1cc([N+](=O)[O-])c(C(=O)Nc2nc(-c3ccc(C)c(C)c3)c(C)s2)n1,/,0,1,-10,9,7914
COc1ccc(C)cc1S(=O)(=O)N1c2ccccc2CC1C (stereo not given),-6,0,-6,-7,1,17618*
Cn1c(SCC(=O)NCc2cccs2)nnc1-c1cccs1,7,-3,0,6,-6,3324
COC(C[C@@H](O)CC(=O)[C@H](C)OCc1ccccc1)OC,-4,-9,0,0,/,3434
CNC[C@@H]1OCc2ccccc2-c2ccccc2C(=O)N([C@@H](C)CO)C[C@@H]1C,-2,-2,0,0,/,3653
CCCCCCCCN1C(=O)[C@@H](CC(=O)N2CCC(c3ccccc3)CC2)C[C@@]2(C(=O)OC)C1=C[C@H](C(C)C)O[C@@H]2C1CC1,19,/,/,/,/,/
CC(=O)c1cccc(-c2ccnc3c2CC(C(=O)Nc2cccc(OC(F)(F)F)c2)O3)c1 (stereo not given),21,-4,0,5,/,3255
Clc1ccc(-c2nnc3n2N=C(c2ccc(-c4ccccc4)cc2)CS3)cc1,5,/,/,/,/,/
c1ccc(COCCN2CCN(CCOCc3ccccc3)CC2)cc1,/,-5,-2,-1,5,16853*
COC(=O)C1=CN(Cc2ccc(F)cc2)C=C(C(=O)OC)C1c1cc(OC)c(OC)c(OC)c1,-38,-16,-5,-18,1,3925
COc1ccc(-c2cc(C(F)(F)F)n3nc(C(=O)Nc4c(C)n(C)n(-c5ccccc5)c4=O)cc3n2)cc1,10,-2,-2,-4,-3,4253
CCC(=O)N1CCc2cc(S(=O)(=O)NC(Cc3ccccc3)C(=O)O)ccc21 (stereo not given),-15,3,0,-6,-3,4621
Cc1ccc(NC(=O)CSc2nnc(-c3ccc(S(=O)(=O)N4CCOCC4)cc3)n2C)cc1,-4,-5,?,2,-9,19086*
CCn1c(CCNC(=O)c2cccs2)nnc1SCC(=O)Nc1ccc(Cl)cc1,-9,-4,?,4,-2,22204*
CCN(CC)c1nc2c(c(=O)[nH]c(=O)n2C)n1CCOc1ccccc1,-1,12,-3,?,5,3303
CC(C)(C)c1ccc(S(=O)(=O)N2CCCC2C(=O)N2CCN(c3ccccc3)CC2)cc1 (stereo not given),12,/,/,/,/,/
Fc1ccc(C(c2nnnn2C2CCCC2)N2CCc3ccccc32)cc1 (stereo not given),0,-3,-3,-5,-8,17043*
COc1ccc(C(=O)CSc2n[nH]c(-c3ccco3)n2)cc1,8,-1,-1,-2,-4,17016*
CC(=O)NC(CC(=O)OCC(=O)N1CCN(S(=O)(=O)c2ccc(C)cc2C)CC1)c1ccccc1 (stereo not given),13,-2,0,-5,/,2680
COC(=O)c1ccc(N2CCCCC2)c(N)c1,3,-4,0,-5,4,4217
CCc1c(C)sc(NC(=O)c2cc(-c3ccc(OC)c(OC)c3)on2)c1C#N,-5,2,0,0,4,9787
Cc1cc(NC(=O)c2ccccc2)sc1C,12,-2,0,2,-2,2771
Cc1cccc2[nH]c3c(N4CCC5(CC4)OCCO5)ncnc3c12,-40,-4,?,-2,4,22045*
COc1ccccc1N1CCN(S(=O)(=O)c2ccc(-n3cnnn3)cc2)CC1,16,-3,0,3,0,5218
SMILES,CCHFV vOTU inh,Anthrax LF prot,BoNT A protease,BoNT F protease,3CLpro inhibitor,Autofluor counter
CC(C)CCNC(=O)CSc1nc2ccsc2c(=O)n1NC(=O)c1ccccc1,-3,-3,1,2,4,21825*
CCn1c(CNC(=O)COc2c(C)cccc2C)nnc1SCC(=O)Nc1nccs1,-19,-14,8,10,-2,17164*
Cc1nnc(N2CCCC(C(=O)NCc3ccccc3F)C2)c2nn(-c3ccccc3)c(C)c12 (stereo not given),-9,-2,-7,13,-1,13838
CC(C)N(C(=O)COC(=O)c1cc(Cl)cc(Cl)c1N)C(C)C,1,-1,-7,-9,3,21720*
COc1cc(/C=C\C(=O)NCc2ccc3[nH]c(C)cc3c2)cc(OC)c1OC,1,2,2,11,1,5749
Cc1cc(C(=O)N2CCC(Cc3ccccc3)CC2)no1,-5,-4,-3,-11,-1,6375
CC1(C)CC(=O)C=C(Nc2ccccc2NC(=O)c2cccc(F)c2F)C1,-3,/,/,/,/,/
Cc1cc(C)c(NC(=O)COC(=O)C2CCN(c3ccc(C(F)(F)F)cn3)CC2)c(Cl)c1,17,-2,-2,1,/,5767
CCS(=O)(=O)N1CCN(C2Cc3ccccc3C2)CC1,-3,-1,?,0,1,22089*
CCN(CC)S(=O)(=O)c1ccc(Cl)c(C(=O)Nc2nnc(C)s2)c1,-3,-6,?,-8,-1,23810*
COc1ccc(C[C@@H]2c3cc(O)c(OC)cc3CCN2C)cc1O,12,-3,0,-6,1,2824
CN(C)S(=O)(=O)N1CCc2ccccc2C1,6,-1,-3,-6,-5,24594*
Cc1cc(C)c(S(=O)(=O)NC2CC3CCC2C3)c(C)c1 (stereo not given),-4,-4,-2,-11,7,3926
COc1ccc(OC)c(S(=O)(=O)N2CCCC(C(=O)Nc3c(C)n(C)n(-c4ccccc4)c3=O)C2)c1 (stereo not given),-5,/,/,/,/,/
O=C1c2[nH]nc(-c3ccccc3O)c2C(c2cccc(Cl)c2)N1CC1CCCO1 (stereo not given),3,1,2,3,2,22113*
CC(=O)Nc1ccc(S(=O)(=O)N2CCCN(S(=O)(=O)c3ccc(C)cc3)CC2)cc1,2,-2,-10,-15,1,27039*
CCOC(=O)c1c[nH]n2c(=O)cc(C)nc12,-4,-9,-1,-15,2,4965
Cc1ccc(NC(=S)N2CCN(C(=O)C3CCCO3)CC2)c(C)c1 (stereo not given),4,0,?,1,0,22658*
CC(NC(=O)CSc1nnc(COc2ccccc2)o1)c1ccccc1 (stereo not given),7,-3,-2,8,2,4423
COc1ccc(/C(N)=N/OC(=O)Cc2ccccc2OC)cc1,5,-4,-2,-5,2,21398*
Nn1c(SCC(=O)Nc2cccc(F)c2)nnc1C1CCCCC1,-8,-3,1,4,-4,22029*
Cc1cccc(Nc2nc(C)cc(C)c2C#N)c1,0,-7,-1,?,1,4028
CCn1c(=O)cc(OCC(=O)NC2CCCCC2)c2ccccc21,4,0,-2,-3,0,16641*
COCCCNC(=O)C[C@H]1C[C@@]2(C(=O)OC)C(=C[C@H](C(C)C)O[C@@H]2C2CC2)N(CCC2=CCCCC2)C1=O,9,/,/,/,/,/
Cc1cccc(NS(=O)(=O)c2ccc(C3CCCCC3)cc2)n1,-3,0,-2,-3,2,22937*
COC(=O)C1=C(C)NC(=O)CC1c1ccc(F)c(Br)c1 (stereo not given),/,-1,?,1,0,23452*
CCc1c(C(=O)NCc2ccc3c(c2)OCO3)[nH]c(C)c1C(C)=O,-1,-3,-2,-3,-3,17026*
